Only some compounds are listed: those with a hit (about 2.5% of all), similar ones and a draw of the others.
Anesthetic bind = qHTS Assay for Identification of Novel General Anesthetics; Ferritin light chain (Equus caballus), P02791; apoferritin/1-aminoanthracene competitive binding, fluorescence; Potency, µM (series often up to 77.5 µM), for the others: top-dose activity change, negative = displacement, usual class: inhibitors; 350,000 tested, 0.074% active; AID 485281, 2010; further: potency means the concentration at half of the fitted maximal effect; on the % scale 0 is the no-effect control and ±100 the full control effect; nearly all actives have a fitted effect of over 20% in size
Target sequence (P02791 2-175 limits assumed): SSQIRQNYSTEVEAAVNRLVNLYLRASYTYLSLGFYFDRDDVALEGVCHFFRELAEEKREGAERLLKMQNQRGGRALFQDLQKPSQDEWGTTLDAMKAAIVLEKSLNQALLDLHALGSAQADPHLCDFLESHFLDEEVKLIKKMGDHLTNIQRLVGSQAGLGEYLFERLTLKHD
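Steps: apoferritin (10 uM) was premixed with half-saturated 1-AMA in PBS, compounds were pin-transferred, plates stood 10 min at room temperature, fluorescence was read at 380/535 nm, and curves were fitted with a Hill equation.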
rTrxR1 inhibitor = qHTS Assay for Inhibitors of Mammalian Selenoprotein Thioredoxin Reductase 1 (TrxR1): qHTS; Thioredoxin reductase 1, cytoplasmic (Rattus norvegicus), O89049; recombinant rTrxR1, NADPH fluorescence consumption, selenite substrate; AID 588453, 2011; 390,000 tested, 1% active; Potency, µM (top dose mostly 114 µM), without a hit: at the highest dose activity change, negative = inhibition, usual class: inhibitors; further: potency means the concentration at half of the fitted maximal effect; on the % scale 0 is the no-effect control and ±100 the full control effect; nearly all actives have a fitted effect of over 65% in size
Target sequence (O89049 whole entry, looked up): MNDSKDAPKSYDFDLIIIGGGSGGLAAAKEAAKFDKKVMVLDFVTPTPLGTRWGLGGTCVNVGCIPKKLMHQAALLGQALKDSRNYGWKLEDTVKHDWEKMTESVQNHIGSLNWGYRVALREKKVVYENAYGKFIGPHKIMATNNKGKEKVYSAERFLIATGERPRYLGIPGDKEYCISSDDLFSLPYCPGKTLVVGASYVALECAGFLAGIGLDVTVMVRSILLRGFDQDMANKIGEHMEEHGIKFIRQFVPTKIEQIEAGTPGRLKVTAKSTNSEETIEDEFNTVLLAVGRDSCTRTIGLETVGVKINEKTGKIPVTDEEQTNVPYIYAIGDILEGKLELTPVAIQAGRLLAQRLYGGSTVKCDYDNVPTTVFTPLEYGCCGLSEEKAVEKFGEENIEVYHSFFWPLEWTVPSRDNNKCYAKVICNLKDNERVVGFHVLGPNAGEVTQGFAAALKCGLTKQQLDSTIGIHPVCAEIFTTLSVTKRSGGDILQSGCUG
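Rat TrxR1 (90 nM in the dispensed reagent) was pre-reduced with 400 uM NADPH for 5 min at room temperature, then incubated with compound for 15 min. After 400 uM selenite was added, NADPH fluorescence (Ex 340/Em 450 nm) was followed for 8 min.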
ClpP mod = qHTS Assay for Activators of ClpP. purified B. subtilis ClpP, FRET peptide cleavage, 20 min. Potency, µM (series often up to 57.5 µM), for the others: at the highest dose activity change, negative = active. 340,000 tested, 1.9% active. AID 651965, 2013; active means well fitted falling curve with a large enough effect; inconclusive means small, poorly fitted or top-dose-only effect; inactive means no such curve, though single readings can be large or run the other way; further: potency means the concentration at half of the fitted maximal effect; the source files actives as falling curves though it sought activators and does not explain the sign; nearly all actives have a fitted effect of over 65% in size
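FRET quenching reversal measured ClpP activation: 10 microg/mL B. subtilis ClpP at pH 8 with the FRET-FV decapeptide, read at 430 nm after 320 nm excitation. The 20-min minus 0-min signal was scaled between DMSO/no-enzyme wells and ADEP (5.8 microM final).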
miR-21 act = qHTS Assay for Modulators of miRNAs and/orActivators of miR-21. 340,000 tested, under 10 active. HeLa miR-21 FLuc reporter, luciferase, 48 h. Potency, µM (top dose mostly 38.3 µM), without a hit: at the top dose activity change, positive = activation, usual class: activators;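 further: % of control where 0% means no effect; miR-21 action dims this reporter so a rising signal means less miR-21 action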
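Luminescence from a firefly luciferase reporter carrying a miR-21 binding site downstream, stably expressed under a CMV promoter in HeLa cells that make miR-21 endogenously, reports miRNA modulation after 48 h compound exposure up to approximately 40uM final.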
TrxR1 substrate = qHTS Assay for Substrates of Mammalian Selenoprotein Thioredoxin Reductase 1 (TrxR1): qHTS. Potency, µM (titrated, usually from 114 µM), for inactives: top-dose activity change, negative = substrate turnover. Thioredoxin reductase 1, cytoplasmic (Rattus norvegicus), O89049. AID 588456, 2011. 390,000 tested, 0.01% active. purified TrxR1 substrate turnover, NADPH consumption readout; further: potency means the concentration at half of the fitted maximal effect; on the % scale 0 is the no-effect control and ±100 the full control effect; nearly all actives have a fitted effect of over 50% in size
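Rat TrxR1, dispensed at 90 nM, was prereduced with 400 uM NADPH (final) for 5 min at ~22 deg C, then incubated with compound 15 min before 400 uM selenite. A first-read NADPH fluorescence drop versus no-compound background flagged substrates.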
Numbers without * were called inactive; ? = inconclusive; . = no result given; [ ] = remark or other dose. Unless noted, the call rests on the fitted dose curve; in most records, active means well fitted curve in the direction sought with a large enough effect; inconclusive means small, poorly fitted or top-dose-only effect, or another doubt; inactive means no such curve, though single readings can be large; an effect the other way counts as inactive or inconclusive.

SMILES	Anesthetic bind	rTrxR1 inhibitor	ClpP mod	miR-21 act	TrxR1 substrate
O=C(NC1CCCCCC1)c1c(O)c2ccccc2[nH]c1=O	-14%	10%	-7%	-40%	-4%
C/C=C(/C)C(=O)O[C@@H]1[C@H](OC(C)=O)c2c(ccc3ccc(=O)oc23)OC1(C)C	?	-4%	4%	-19%	7%
COc1cc(C(=O)NC(=S)Nc2cccc3nc(C)ccc23)cc(OC)c1OC	-9%	24%[57.1 µM]	.	3%	5%[57.1 µM]
COc1ccc(Cn2c(=O)[nH]c3cc(C(=O)N4CCN(c5cc(Cl)ccc5C)CC4)ccc3c2=O)cc1	-3%	10%	0%	-1%	-1%
O=C(COc1ccccc1Cl)Nc1ccc2[nH]c(=O)[nH]c2c1	.	10%	16µM*	.	0%
NC(=O)C1CCN(C(=O)CN(c2ccc3c(c2)OCCO3)S(=O)(=O)c2ccccc2)CC1	.	38%[57.1 µM]	-4%	.	4%
CCn1c(SCC(=O)NC2CCCCC2)nc2ccccc2c1=O	-4%	-7%	-1%	2%	-3%
NC1CCc2ccccc21 (stereo not drawn)	.	-4%	-1%	.	6%
Cc1ccc(NC(=O)CCS(=O)(=O)c2cccc3nsnc23)c(C)c1	-2%	2%	-3%	6%	-4%
Cc1ccc(N(C)C(=O)Cn2cc(S(=O)(=O)N3CCCC3)c(S(=O)(=O)N3CCCC3)c2)cc1	-1%	10%	-1%	-1%	-3%
CCOc1ccc(S(=O)(=O)Nc2ccccn2)c2ccccc12	-7%	39%	35µM*	-3%	79%
COc1ccc(C(=O)Nc2cc3c(cc2N2CCCC2)n(C)c(=O)c(=O)n3C)cc1OC	92%	-12%	32µM*	-8%	61%
Cc1ccc(C)n1-c1nnc(N2CCCC(C(=O)NCc3ccc(Cl)cc3)C2)s1 (stereo not drawn)	0%	-12%	-7%	?	1%
Nc1c(S(=O)(=O)c2cccs2)c2nc3ccccc3nc2n1Cc1ccccc1	64%	4%	35µM*	2%	93%
CC1=CC2=NC(=O)CC(C)(C(=O)N(CC(=O)NC(C)(C)C)C3CCCC3)N2C=C1 (stereo not drawn)	-8%	13%	32µM*	1%	29%
CCC(C)(C)n1nnnc1C(c1cc2cccc(C)c2[nH]c1=O)N1CCCC1 (stereo not drawn)	3%	?	-20%	-3%	8%[57.1 µM]
Cc1ccc(N=C2NC(=O)/C(=C/C=C/c3ccco3)S2)cc1	?	45µM*	1%	-17%	-5%
O=C(Nc1ccc(F)cc1)C1CCN(S(=O)(=O)c2ccc3c(c2)CCCN3C(=O)C2CCC2)CC1	7%	13%[57.1 µM]	2%	?	4%[57.1 µM]
Cc1cccc(NC(=O)N2CCCC2C(=O)NCc2cccs2)c1 (stereo not drawn)	-5%	15%[57.1 µM]	18µM*	-2%	7%[57.1 µM]
COc1ccc(-n2c(SCC(=O)Nc3ccccc3OC)nc(O)cc2=O)cc1	-12%	7%[57.1 µM]	35µM*	0%	10%[57.1 µM]
COc1ccc(C)cc1S(=O)(=O)NCC(c1cccs1)S(=O)(=O)c1ccc(C)cc1 (stereo not drawn)	2%	10%[57.1 µM]	1%	5%	-2%[57.1 µM]
Cc1c(C)c2c(OCC(=O)N3CCC(C(=O)O)CC3)cc3c(c2oc1=O)CCC(C)(C)O3	56%	79µM*	5%	-9%	602%
COc1ccccc1-c1nnc(-c2ccc(C)cc2)o1	.	6%[57.1 µM]	.	.	4%[57.1 µM]
CC(OC(=O)c1ccccc1NCc1ccco1)C(=O)Nc1ncc(Cl)cc1Cl (stereo not drawn)	116%	21%[57.1 µM]	32µM*	-2%	28%[57.1 µM]
COc1ccc(N2C(=O)C(CC(=O)Nc3ccc(Cl)cc3)N(Cc3ccc4c(c3)OCO4)C2=O)cc1 (stereo not drawn)	-14%	-2%	-1%	3%	-11%
SMILES	Anesthetic bind	rTrxR1 inhibitor	ClpP mod	miR-21 act	TrxR1 substrate
CCc1ccc2nc(N(Cc3cccnc3)C(=O)Cc3ccccc3)sc2c1	-15%	11%[57.1 µM]	-5%	-12%	-7%[57.1 µM]
CCOc1cc(C#N)c(NC(=O)Cn2nnc(-c3ccc(C)cc3)n2)cc1OCC	3%	10%	-1%	-1%	11%[11.4 µM]
CC(=O)NCCn1ccc2ccccc21	-7%	14%[57.1 µM]	28µM*	-2%	15%[57.1 µM]
CCS(=O)(=O)Nc1ccc(-c2cc(-c3ccccc3)c3cc(C)ccc3n2)cc1	-17%	-23%	18µM*	-2%	9%
CCOc1cc(CNc2ccc(O)cc2)ccc1OCc1ccc(Cl)cc1	?	50µM*	-4%	-12%	-8%
CCOc1ccc(-n2nc(CO)c(C(=O)NCc3cccnc3)n2)cc1	9%	37%	6.3µM*	11%	141%
O=C(O)c1ccc(Nc2cc(Cl)c3nonc3c2[N+](=O)[O-])cc1	4%	0.63µM*	.	-2%	-12%
COc1ccc(NC(=O)c2csc(Cc3ccc(Cl)cc3)n2)cc1	-4%	27%	-2%	0%	2%
Cc1ccc(-c2ccc(=O)n(CC(=O)NCCC(C)C)n2)cc1	?	15%	?	0%	13%
COc1ccc(Br)cc1CN(C)CC(=O)Nc1ccccc1Cl	5%	-11%	28µM*	-11%	-14%
Cc1nn(-c2cccc(Cl)c2)c2nc(-c3ccco3)cc(C(=O)O)c12	-7%	50µM*	14µM*	-4%	51%
CCc1c(C(C)S(=O)(=O)c2ccc(C)cc2)[nH]c(=O)n1-c1ccc(C)cc1 (stereo not drawn)	?	?	0%	2%	1%[57.1 µM]
O=C(CSc1nnc(-c2ccco2)o1)c1ccccc1	?	?	0%	-19%	5%
CCC(C)n1nccc1NC(=O)C(C)OC(=O)c1cc2ccccc2[nH]1 (stereo not drawn)	?	-11%	28µM*	-4%	9%
COC(=O)c1ccc(Cl)cc1NC(=O)N1CC=C(c2c[nH]c3ccccc23)CC1	53%	7%	28µM*	13%	7%
CC(C)OC(=O)c1cc2c(ccn2C)n1CC(=O)N(Cc1ccccc1)c1ccc(F)cc1	-3%	4%	32µM*	16%	5%
C=CCn1cc(-c2cccc(Cl)c2)cc(C#N)c1=O	5%	42%	28µM*	-4%	98%
O=C(/C=C/c1cc(Br)ccc1O)c1ccco1	-17%	35µM*	-1%	?	-7%
COc1cccc(CCNC(=O)Cn2c(-c3cccs3)cc3ccccc32)c1	95%	29%	4%	-7%	29%
Cc1ccc(NC(=O)CCC(=O)N2Cc3ccccc3Oc3ncccc32)cc1	-10%	2%	-1%	1%	1%
O=C1NC2=C(CCc3ccccc32)C(c2ccc(Br)cc2)N1 (stereo not drawn)	-17%	-5%	28µM*	-8%	26%
Cc1ccc(-c2cc(C(=O)NCc3ccccn3)c3ccccc3n2)cc1C	-23%	-17%	32µM*	16%	43%
CCN(C(=O)CSc1nc(-c2ccccc2)c(-c2ccccc2)[nH]1)C1CCS(=O)(=O)C1 (stereo not drawn)	-14%	22%	25µM*	1%	51%

Screening data: PubChem, National Center for Advancing Translational Sciences (NCATS)
